# An excerpt weighted towards active compounds, which were near 6.8% of everything screened.
# KB-3-1 tox – kills parental KB-3-1 adenocarcinoma cells; KB-3-1 viability, CellTiter-Glo ATP luminescence, 72 h; Potency, µM (top dose mostly 46.1 µM), hits mostly cytotoxic; hit rate 1.4% among 400,000; AID 1347075; further: on the % scale 0 is the no-effect control and ±100 the full control effect; nearly all actives have a fitted effect of over 60% in size
#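 Parental KB-3-1 adenocarcinoma cells in phenol-red-free DMEM with 10% FBS were pin-treated with compounds at several concentrations, incubated 72 h at 37 °C, and viability read by CellTiter-Glo luminescence; concentration-effect curves were fitted after normalization.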
# SW480 rereplic – inducers of DNA re-replication in SW480 colon cancer cells | SW480 DNA re-replication, Hoechst DNA content imaging, 48 h | Potency, µM (titrated, usually from 46.1 µM), for inactives: at the highest dose re-replication activation, hits mostly activators | hit rate 1.8% among 340,000; further: % of control where 0% means no effect; nearly all actives have a fitted effect of over 55% in size
#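 Hoechst fluorescence of nuclei (405 nm excitation, 500-530 nm emission) measured by plate-scanning imager after 48 hr compound exposure at 37 C; re-replication scored as increased number of nuclei with elevated intensity.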
# KB-V1 cytotox – KB-V1 MDR subline cytotoxicity. hit rate 3.4% among 400,000. AID 1347076. KB-V1 MDR cells viability, CellTiter-Glo, 72 h. Potency, µM (doses to about 46.1 µM), most hits filed as cytotoxic; further: on the % scale 0 is the no-effect control and ±100 the full control effect; nearly all actives have a fitted effect of over 60% in size
#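 KB-V1 MDR subline cells in DMEM (phenol-red free, 10% FBS) exposed to compounds in qHTS concentration series for 72 h at 37 degrees C. Viability read by CellTiter-Glo luminescence; concentration-effect curves fitted after normalization and correction.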
# MCF10A rerep – DNA re-replication induction in MCF 10a cells; Potency, µM (doses to about 46.1 µM), for inactives: top-dose activity, positive = re-replication, usual class: activators; AID 624296; hit rate 2.9% among 350,000; MCF 10A DNA re-replication, Hoechst nuclear intensity, 48 h; further: % of control where 0% means no effect; nearly all actives have a fitted effect of over 50% in size
# PTAP TSG101 blk – blocks PTAP/TSG101 interaction to inhibit HIV-1 budding. AID 493005. 340,000 tested, under 10 active. Potency, µM (series often up to 115 µM), inactives show top-dose activity change, negative = inhibition, usual class: inhibitors. Fluorescence polarization, FITC-PTAP peptide / Tsg101 binding. Q99816; active means well fitted inhibition curve with a large enough effect in the main read-out, with a control signal flat, not every such curve was filed as active; inconclusive means small, poorly fitted or top-dose-only effect, or effect the other way, or a change in a side signal; inactive means no such curve, though single readings can be large or run the other way; further: % of control where 0% means no effect
# Target sequence (Q99816 whole entry, looked up): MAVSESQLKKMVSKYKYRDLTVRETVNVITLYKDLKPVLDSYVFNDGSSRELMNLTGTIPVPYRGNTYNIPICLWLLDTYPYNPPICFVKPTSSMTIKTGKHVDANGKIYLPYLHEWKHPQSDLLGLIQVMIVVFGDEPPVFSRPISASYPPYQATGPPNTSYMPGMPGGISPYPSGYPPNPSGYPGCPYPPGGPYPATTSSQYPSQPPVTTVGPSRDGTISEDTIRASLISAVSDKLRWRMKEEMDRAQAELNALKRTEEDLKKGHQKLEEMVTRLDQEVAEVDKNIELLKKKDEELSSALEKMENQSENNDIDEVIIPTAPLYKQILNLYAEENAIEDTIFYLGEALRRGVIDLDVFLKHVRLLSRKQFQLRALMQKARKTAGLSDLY
#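 Tsg101 binding domain (10 uM final) was mixed with compound and a FITC-labeled PTAP peptide (50 nM final) in HEPES pH 7.5 buffer with NaCl, Tween 20, EDTA and TCEP; fluorescence polarization was read after 20 min at r.t.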
# PINK1 expr mod – changes PINK1 expression. PINK1 immunofluorescence, high-content cytometry, 24 h. Potency, µM (top dose mostly 76.6 µM), without a hit: top-dose activation (PINK1 increase), actives largely listed as activators. hit rate 0.2% among 410,000; active means well fitted activation curve with a large enough effect; inconclusive means small, poorly fitted or top-dose-only effect; cell line not stated here; further: % of control where 0% means no effect; nearly all actives have a fitted effect of over 65% in size
#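 Compound titrations (5 concentrations, 24 h) on a stable cell line; DMSO and CCCP controls. Endpoint: fixed-cell PINK1 immunofluorescence with mitochondrial, cell and nuclear markers, scanned by microplate cytometer.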
# * = called active by the depositor; i = inactive; u = inconclusive; x = no result shown; [ ] = another dose, or the depositor's remark. Unless noted, the call rests on the fitted dose curve; in most records, active means well fitted curve in the direction sought with a large enough effect; inconclusive means small, poorly fitted or top-dose-only effect, or another doubt; inactive means no such curve, though single readings can be large; an effect the other way counts as inactive or inconclusive. Potency means the concentration at half of the fitted maximal effect.
SMILES,KB-3-1 tox,SW480 rereplic,KB-V1 cytotox,MCF10A rerep,PTAP TSG101 blk,PINK1 expr mod
COc1ccc(-c2ccc3c(N)c(C(=O)NC(C)C)sc3n2)cc1OC,u,18µM*,i,18µM*,0%,1%
CC(C)(C)CC(C)(C)NCC(O)COc1c(F)cc(Br)cc1F (stereo unspecified),u,u,21µM*,0%,-2%,-4%
Cc1cc(C(=O)Nc2ccccc2-c2nc(CNC(=O)C3COc4ccccc4O3)c(C)o2)c(C)o1 (stereo unspecified),x,x,x,x,x,0%
COc1cc2c(C#CCCCO)c(-c3ccc(C#N)cc3)oc(=O)c2cc1OC,i,u,u,6.5µM*,-1%,7%
CN(C)c1nc(SCc2ccccc2Cl)nc2c1CCCC2,i,2%,i,u,0%,0%
COc1ccc(N(CC(=O)NCc2cccc(OC)c2)S(=O)(=O)c2c(C)noc2C)cc1,i,2%,13µM*,12%,-7%,3%
Cc1cc(OCCSc2nnc(-c3cccs3)n2C)ccc1Cl,i,2%[9.22 µM],i,u,-7%,0%
CCc1nc(SCC(=O)N2c3ccccc3CC2C)c2c(C)c(C)sc2n1 (stereo unspecified),i,21µM*,i,u,2%,x
COc1ccc(CNC(=O)CN2C(=O)CCn3nc(-c4ccccc4)cc32)c(OC)c1,i,x,u,x,x,1%
Cc1ccc(C)c(S(=O)(=O)c2cn(C)c3cc(N4CCCCC4C)c(F)cc3c2=O)c1 (stereo unspecified),i,x,i,x,x,2%
COc1ccccc1-c1sc2cc3c(cc2c1C#CCO)OCO3,i,-1%,i,21µM*,1%,1%
COc1ccc(S(=O)(=O)NCc2ccccn2)cc1NC(=O)c1ccc(Cl)cc1,u,u,u,8.2µM*,-13%,3%
CCC(Sc1nc(-c2ccccc2)[nH]c1S(=O)(=O)c1ccc(C)cc1)C(=O)O (stereo unspecified),i,x,i,x,x,-1%
COc1ccc(-c2nc(SCC(=O)Nc3nccs3)c(-c3ccc(Cl)cc3)[nH]2)cc1,u,11%,u,15%,-7%,5%
COc1ccc(-c2onc(C)c2C)cc1S(=O)(=O)N1c2ccccc2CC1C (stereo unspecified),x,x,x,x,x,2%
Cc1nn(Cc2ccc(Cl)cc2)c(C)c1NC(=O)C(c1ccccc1)c1ccccc1,i,3%,12µM*,u,-2%,0%
CC(C)(C)n1nnnc1CN(Cc1ccc(F)cc1)Cc1ccco1,u,7%,21µM*,22%,-8%,-2%
Cc1ccc(C)c(OCC(O)CN2CCC(CN3C(=O)c4cccc5cccc(c45)C3=O)CC2)c1 (stereo unspecified),18µM*,-1%,2.6µM*,u,-1%,-3%
COC(=O)c1ccc(NC(=O)c2nc(S(=O)(=O)Cc3cccc(C)c3)ncc2Cl)cc1,15µM*,u,9.2µM*,11%,4%,-2%
Cc1ccc(C(=O)Nc2ccc(N3CCN(S(C)(=O)=O)CC3)cc2)cc1C,i,16µM*,i,u,-5%,-3%
C[C@@H]1C[C@@H]2OC(=O)[C@]3(C)[C@H]2[C@@H](OC3(C)O)[C@]2(C)C(=O)C=C[C@H]12 (stereo partly specified),u,u,i,u,-8%,2%
CCCCCCCCCCCCCCCC[n+]1ccc(/C=C/c2c(C)[nH]c3ccccc23)cc1,1.3µM*,x,i,x,x,x
CCN(CC)S(=O)(=O)c1cccc(C(=O)Nc2nc3cc4c(cc3s2)OCCO4)c1,u,2%,4.6µM*,-5%,-12%,6%[38.3 µM]
COC(=O)CC1C(=O)NCCN1C(=O)CN1Cc2ccccc2OC(c2ccccc2)C1 (stereo unspecified),x,x,x,x,x,2%
Cc1noc(C)c1C(=O)N1CCC2(CCCN(C(=O)NC(C)C)C2)CC1,x,x,x,x,x,1%
SMILES,KB-3-1 tox,SW480 rereplic,KB-V1 cytotox,MCF10A rerep,PTAP TSG101 blk,PINK1 expr mod
O=C(NCC(c1cccnc1)N1CCc2ccccc21)c1ccc(F)c(F)c1 (stereo unspecified),i,x,i,x,x,0%
Cc1cccc(C(=O)Nc2ccccc2OCc2cc(=O)n3cc(C)ccc3n2)c1,i,x,i,x,x,0%
C[C@@H](NC(=O)c1coc(=O)c(Br)c1)c1ccccc1,12µM*,u,u,u,-5%,5%
COc1ccc(-c2cc(C(=O)N3CC4(C)CC3CC(C)(C)C4)no2)cc1OC (stereo unspecified),i,-6%,21µM*,u,0%,9%
COc1ccc2[nH]c3c4c(ccc3c2c1)C(=O)C=CC4=O,9.2µM*,3.3µM*,i,u,1%,-3%
O=S1(=O)N=C(Oc2ccccc2F)c2ccccc21,i,x,i,x,x,x
CCOc1ccccc1NC(=O)Nc1ccc2nc(N3CCN(C)CC3)cc(C)c2c1,i,x,u,x,x,14%
Clc1cccc(-c2nc(NCCN3CCOCC3)c3ccccc3n2)c1,i,1%,21µM*,6%,-1%,-2%
CCCCCCCCNC(=O)CCNC(=O)c1ccc(C(C)(C)C)cc1,i,7%,13µM*,u,-5%,3%
Cc1nn(-c2ccccn2)c2c1-c1nc(N3CCOCC3)ncc1CC2,u,-7%,18µM*,9%,-1%,-3%
CCc1ccccc1NC(=O)Nc1nnc(N(C)Cc2ccccc2)s1,i,x,i,x,x,0%
Cc1ccc(-n2ncc(C(=O)NCc3ccc4c(c3)OCO4)c2C2CCN(C(=O)OC(C)(C)C)CC2)cc1C,i,x,i,x,x,0%
NC(=O)C1CCN(c2oc(/C=C/c3ccc(F)cc3)nc2S(=O)(=O)c2ccccc2)CC1,i,u,i,11%,-6%,0%
CCOC(=O)c1c(CN2CCN(C)CC2)oc2ccc(OC)cc12,i,-3%,i,7%,-6%,-1%
Cc1ccccc1-n1ncc2c(SCC(=O)N3c4ccccc4CC3C)ncnc21 (stereo unspecified),i,u,9.2µM*,10%,-8%,x
O=C(CN1CCN(c2cccc(Cl)c2)CC1)NC1CCCc2ccccc21 (stereo unspecified),i,1%,i,21µM*,-3%,3%
CN(Cc1ccc(Cl)c(Cl)c1)C(c1cc2ccccc2o1)c1nnnn1C(C)(C)C (stereo unspecified),u,x,15µM*,x,x,1%
Cn1c(=O)c2nc(-c3ccccc3)c(-c3ccccc3)nc2n(C)c1=O,i,-13%,i,13%,-4%,1%
O=C(NC1CC(=O)N(c2ccc(Cl)cc2)C1)c1ccc(S(=O)(=O)N2CCCC2)cc1 (stereo unspecified),x,x,x,x,x,1%
O=C(CCN1CCN(C(=O)c2ccccc2)CC1)c1ccc(Br)cc1,i,u,u,16µM*,0%,1%
CCOC(=O)c1c(N)sc2c1CCC(CC)C2 (stereo unspecified),i,4%,u,u,-9%,-1%
